Among the data in the supplement of paper PMC11555231 are log2 enrichment score values, retold here.

This assay concerns the target PADI4, Q9UM07. Briefly: log2 enrichment score relative to parent PADI4_3 peptide (binding to PADI4); higher = tighter binding than parent. Conditions: CaCl2: 10 mM. As to the method:
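Deep mutational scan of the cyclic peptide PADI4_3 (ClAc-D-Tyr1 initiator, thioether-cyclised to Cys12, C-terminal Gly plus HA tag, mRNA-displayed). Positions 2-11 were each randomised by NNK codons; Met was reprogrammed as N-methyl-alanine (MeA). One round of equilibrium panning against bead-immobilised human PADI4 (100 nM, 10 mM CaCl2, RT). Log2 enrichment (bound/input frequency) relative to the parent sequence (0 = parent), mean of three independent selections.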

Chain of PADI4, Q9UM07 (Q9UM07 whole entry): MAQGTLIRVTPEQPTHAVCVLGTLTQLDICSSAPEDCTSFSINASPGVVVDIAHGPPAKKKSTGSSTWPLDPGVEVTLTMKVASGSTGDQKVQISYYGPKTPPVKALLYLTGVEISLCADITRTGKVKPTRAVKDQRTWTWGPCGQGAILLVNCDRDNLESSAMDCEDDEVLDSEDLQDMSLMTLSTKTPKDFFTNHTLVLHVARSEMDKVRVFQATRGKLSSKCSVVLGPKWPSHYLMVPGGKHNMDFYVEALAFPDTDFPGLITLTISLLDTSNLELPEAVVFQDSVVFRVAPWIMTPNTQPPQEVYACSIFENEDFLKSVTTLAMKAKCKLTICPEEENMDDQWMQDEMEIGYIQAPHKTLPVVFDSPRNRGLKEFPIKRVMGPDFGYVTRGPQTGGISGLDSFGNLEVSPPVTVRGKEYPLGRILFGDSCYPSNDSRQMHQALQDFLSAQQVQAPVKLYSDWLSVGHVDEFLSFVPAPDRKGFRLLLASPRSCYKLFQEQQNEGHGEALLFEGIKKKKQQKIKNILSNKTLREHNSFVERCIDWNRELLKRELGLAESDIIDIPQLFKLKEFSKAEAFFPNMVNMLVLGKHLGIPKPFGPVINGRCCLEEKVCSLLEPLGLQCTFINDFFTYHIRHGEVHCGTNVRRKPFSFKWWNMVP

With YRDHHLRHPKYCG [PADI4_3_Y6L Y6L], the log2 enrichment score was -1.7.
Turning to YRDHHNRHPKYCG [PADI4_3_Y6N Y6N], the log2 enrichment score was -2.28.
The figure for YRDHHYRHPGYCG [PADI4_3_K10G K10G] is -2.43; for YRDHHYRNPKYCG [PADI4_3_H8N H8N] it is -2.87.
The figure for YRDHHYRHPKGCG [PADI4_3_Y11G Y11G] is -4.17; for YRDHHYRAPKYCG [PADI4_3_H8A H8A] it is -3.62; for YRDHHYRHPLYCG [PADI4_3_K10L K10L] it is 0.693.
Then YRDHHIRHPKYCG [PADI4_3_Y6I Y6I], with -2.71; and YRDHHYQHPKYCG [PADI4_3_R7Q R7Q], with -0.31; and YRDNHYRHPKYCG [PADI4_3_H4N H4N], with -2.71.
YNDHHYRHPKYCG [PADI4_3_R2N R2N]: the log2 enrichment score was -2.77.
The figure for YRDHHYAHPKYCG [PADI4_3_R7A R7A] is 0.206; for YRDHLYRHPKYCG [PADI4_3_H5L H5L] it is -3.61; for YRIHHYRHPKYCG [PADI4_3_D3I D3I] it is -4.17.
The figure for YGDHHYRHPKYCG [PADI4_3_R2G R2G] is -3.89; for YRDHHARHPKYCG [PADI4_3_Y6A Y6A] it is -1.95; for YRGHHYRHPKYCG [PADI4_3_D3G D3G] it is -3.8.
For the molecule YRDHHYRHQKYCG [PADI4_3_P9Q P9Q], the log2 enrichment score was -1.71.
Then YRDHHYRHGKYCG [PADI4_3_P9G P9G], with -2.45.
The figure for YRDHHYNHPKYCG [PADI4_3_R7N R7N] is 1.37; for YRDHAYRHPKYCG [PADI4_3_H5A H5A] it is -2.12.
Then YRDHHYRHPKICG [PADI4_3_Y11I Y11I], with -3.77; and YRDGHYRHPKYCG [PADI4_3_H4G H4G], with -3.75; and YRDHHYRIPKYCG [PADI4_3_H8I H8I], with -3.37.
In the case of YRDHHYRHIKYCG [PADI4_3_P9I P9I], the log2 enrichment score is -1.78.
Then YRDHHYLHPKYCG [PADI4_3_R7L R7L], with -2.09; and YRDHIYRHPKYCG [PADI4_3_H5I H5I], with -3.45; and YRDIHYRHPKYCG [PADI4_3_H4I H4I], with -2.05.
Then YIDHHYRHPKYCG [PADI4_3_R2I R2I], with -1.38.
YRDHHQRHPKYCG [PADI4_3_Y6Q Y6Q]: the log2 enrichment score is -1.94.
The figure for YRQHHYRHPKYCG [PADI4_3_D3Q D3Q] is -3.32; for YRDHHYRHNKYCG [PADI4_3_P9N P9N] it is -2.01; for YRDAHYRHPKYCG [PADI4_3_H4A H4A] it is -1.88.
Then YRDHHGRHPKYCG [PADI4_3_Y6G Y6G], with -1.54.
Take YRDHHYRHPKNCG [PADI4_3_Y11N Y11N]: the log2 enrichment score was -3.81.
With YRDHNYRHPKYCG [PADI4_3_H5N H5N], the log2 enrichment score is -3.38.
The figure for YQDHHYRHPKYCG [PADI4_3_R2Q R2Q] is -1.6; for YRDHQYRHPKYCG [PADI4_3_H5Q H5Q] it is -3.72; for YRNHHYRHPKYCG [PADI4_3_D3N D3N] it is -2.8.
On to YRLHHYRHPKYCG [PADI4_3_D3L D3L], for which the log2 enrichment score is -2.88.
Regarding YRDHHYRHPNYCG [PADI4_3_K10N K10N], the log2 enrichment score was -1.77.
Then YRDHHYRQPKYCG [PADI4_3_H8Q H8Q], with -3.37; and YADHHYRHPKYCG [PADI4_3_R2A R2A], with -2.77.
For the molecule YRDHHYRHPIYCG [PADI4_3_K10I K10I], the log2 enrichment score is 2.81.
Turning to YRDHHYRHPQYCG [PADI4_3_K10Q K10Q], the log2 enrichment score is -1.09.
The figure for YRDHHYRHPAYCG [PADI4_3_K10A K10A] is -1.7; for YLDHHYRHPKYCG [PADI4_3_R2L R2L] it is -0.745.
The figure for YRDQHYRHPKYCG [PADI4_3_H4Q H4Q] is -0.57.
Consider YRDHHYRLPKYCG [PADI4_3_H8L H8L], for which the log2 enrichment score was -3.01.
Then YRDHGYRHPKYCG [PADI4_3_H5G H5G], with -3.73.
For the molecule YRDHHYGHPKYCG [PADI4_3_R7G R7G], the log2 enrichment score is -2.58.
YRDHHYRHPKACG [PADI4_3_Y11A Y11A]: the log2 enrichment score was -4.24.
Then YRDHHYRHAKYCG [PADI4_3_P9A P9A], with -1.66; and YRAHHYRHPKYCG [PADI4_3_D3A D3A], with -2.97.
Turning to YRDHHYRHPKQCG [PADI4_3_Y11Q Y11Q], the log2 enrichment score was -4.43.
The figure for YRDHHYRHLKYCG [PADI4_3_P9L P9L] is -2.12.
In the case of YRDHHYIHPKYCG [PADI4_3_R7I R7I], the log2 enrichment score was -1.67.
As to YRDHHYRGPKYCG [PADI4_3_H8G H8G], the log2 enrichment score was -3.99.
In the case of YRDHHYRHPKLCG [PADI4_3_Y11L Y11L], the log2 enrichment score is -3.94.
